From ChEMBL document CHEMBL1961873, “Compounds: GSK PKIS; Assays: Nanosyn kinase panel” (2012) come the findings set out here.

In assay [1] the target is 5'-AMP-activated protein kinase catalytic subunit alpha-2 (Homo sapiens) (UniProt P54646). The settings on record: at 1 µM.
Assay [2] addresses T1, NUAK family SNF1-like kinase 1 (Homo sapiens) (UniProt O60285).
T1 sequence (whole entry): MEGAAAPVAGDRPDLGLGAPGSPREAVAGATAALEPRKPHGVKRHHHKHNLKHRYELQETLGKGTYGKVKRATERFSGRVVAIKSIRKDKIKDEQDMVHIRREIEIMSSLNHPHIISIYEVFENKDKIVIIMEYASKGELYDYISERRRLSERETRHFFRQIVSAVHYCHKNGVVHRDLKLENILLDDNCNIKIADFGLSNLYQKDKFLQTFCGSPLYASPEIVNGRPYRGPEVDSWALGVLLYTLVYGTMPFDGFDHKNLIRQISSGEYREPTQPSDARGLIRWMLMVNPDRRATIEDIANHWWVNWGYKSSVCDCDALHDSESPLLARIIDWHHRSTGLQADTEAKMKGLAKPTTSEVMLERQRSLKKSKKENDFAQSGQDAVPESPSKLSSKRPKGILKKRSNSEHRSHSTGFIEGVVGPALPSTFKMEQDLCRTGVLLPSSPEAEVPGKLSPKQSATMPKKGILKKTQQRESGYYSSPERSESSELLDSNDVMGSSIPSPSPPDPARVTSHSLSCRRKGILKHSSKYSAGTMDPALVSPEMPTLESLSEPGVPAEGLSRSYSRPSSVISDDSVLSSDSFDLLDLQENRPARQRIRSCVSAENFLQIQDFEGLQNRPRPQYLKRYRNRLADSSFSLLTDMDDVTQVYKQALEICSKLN
The settings on record: at 0.1 µM.

Assay [3] has as its target T1, NUAK family SNF1-like kinase 1 (Homo sapiens). The settings on record: at 1 µM.
Assay [4] addresses T2, Serine/threonine-protein kinase BRSK1 (Homo sapiens) (UniProt Q8TDC3).
T2 sequence (whole entry): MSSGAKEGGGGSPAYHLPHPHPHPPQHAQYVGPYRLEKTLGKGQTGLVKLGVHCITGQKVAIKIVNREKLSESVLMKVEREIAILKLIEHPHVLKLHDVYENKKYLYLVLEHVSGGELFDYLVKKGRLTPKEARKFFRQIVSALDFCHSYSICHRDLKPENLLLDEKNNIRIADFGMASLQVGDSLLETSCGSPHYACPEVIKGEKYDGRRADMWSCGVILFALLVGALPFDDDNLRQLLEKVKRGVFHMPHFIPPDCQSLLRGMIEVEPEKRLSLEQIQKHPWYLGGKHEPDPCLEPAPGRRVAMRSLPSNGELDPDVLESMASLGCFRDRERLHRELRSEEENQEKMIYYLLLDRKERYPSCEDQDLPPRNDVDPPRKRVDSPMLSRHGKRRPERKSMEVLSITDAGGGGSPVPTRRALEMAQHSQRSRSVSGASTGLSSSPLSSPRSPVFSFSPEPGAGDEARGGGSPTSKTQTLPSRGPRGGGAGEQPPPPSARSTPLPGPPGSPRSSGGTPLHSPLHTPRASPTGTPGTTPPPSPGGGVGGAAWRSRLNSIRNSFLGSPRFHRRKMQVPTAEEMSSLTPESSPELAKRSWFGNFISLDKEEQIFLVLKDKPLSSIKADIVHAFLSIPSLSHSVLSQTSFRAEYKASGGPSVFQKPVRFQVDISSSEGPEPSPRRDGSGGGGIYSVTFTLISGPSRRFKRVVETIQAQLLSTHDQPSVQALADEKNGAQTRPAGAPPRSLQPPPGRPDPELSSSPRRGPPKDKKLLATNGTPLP
Conditions: at 0.1 µM.

The target of assay [5] is T2, Serine/threonine-protein kinase BRSK1 (Homo sapiens). The settings on record: at 1 µM.
Assay [6] has as its target T3, Serine/threonine-protein kinase BRSK2 (Homo sapiens) (UniProt Q8IWQ3).
T3 sequence (whole entry): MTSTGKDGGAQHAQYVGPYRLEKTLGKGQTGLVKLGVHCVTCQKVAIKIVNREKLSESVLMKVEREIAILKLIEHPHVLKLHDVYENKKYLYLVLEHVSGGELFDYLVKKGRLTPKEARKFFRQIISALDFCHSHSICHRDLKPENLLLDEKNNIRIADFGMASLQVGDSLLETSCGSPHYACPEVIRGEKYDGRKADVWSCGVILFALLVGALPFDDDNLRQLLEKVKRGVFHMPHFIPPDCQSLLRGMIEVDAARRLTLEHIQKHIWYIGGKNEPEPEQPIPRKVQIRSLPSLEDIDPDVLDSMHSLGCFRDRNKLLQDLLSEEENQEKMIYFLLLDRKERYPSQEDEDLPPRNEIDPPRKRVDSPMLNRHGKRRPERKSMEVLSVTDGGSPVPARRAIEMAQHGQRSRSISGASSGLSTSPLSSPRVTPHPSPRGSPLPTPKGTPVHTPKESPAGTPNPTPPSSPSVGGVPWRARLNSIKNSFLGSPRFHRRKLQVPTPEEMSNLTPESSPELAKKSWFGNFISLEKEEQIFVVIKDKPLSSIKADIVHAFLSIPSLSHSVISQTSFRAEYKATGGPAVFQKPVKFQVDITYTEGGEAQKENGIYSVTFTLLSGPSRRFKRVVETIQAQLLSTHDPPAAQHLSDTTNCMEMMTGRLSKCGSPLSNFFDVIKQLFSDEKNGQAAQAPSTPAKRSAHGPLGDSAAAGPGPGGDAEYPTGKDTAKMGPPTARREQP
The settings on record: at 0.1 µM.

The target of assay [7] is T3, Serine/threonine-protein kinase BRSK2 (Homo sapiens). The settings on record: at 1 µM.
Assay [8] addresses Calcium/calmodulin-dependent protein kinase type 1D (Homo sapiens) (UniProt Q8IU85). The settings on record: at 0.1 µM.
Assay [9] has the same target. Conditions: at 1 µM.
Assay [10] has as its target Calcium/calmodulin-dependent protein kinase type II subunit alpha (Homo sapiens) (UniProt Q9UQM7). Conditions: at 0.1 µM.
Assay [11] has the same target. Conditions: at 1 µM.
Assay [12] addresses Calcium/calmodulin-dependent protein kinase type II subunit delta (Homo sapiens) (UniProt Q13557). The settings on record: at 0.1 µM.
Assay [13] has the same target. The settings on record: at 1 µM.
In assay [14] the target is T4, Calcium/calmodulin-dependent protein kinase type IV (Homo sapiens) (UniProt Q16566).
T4 sequence (whole entry): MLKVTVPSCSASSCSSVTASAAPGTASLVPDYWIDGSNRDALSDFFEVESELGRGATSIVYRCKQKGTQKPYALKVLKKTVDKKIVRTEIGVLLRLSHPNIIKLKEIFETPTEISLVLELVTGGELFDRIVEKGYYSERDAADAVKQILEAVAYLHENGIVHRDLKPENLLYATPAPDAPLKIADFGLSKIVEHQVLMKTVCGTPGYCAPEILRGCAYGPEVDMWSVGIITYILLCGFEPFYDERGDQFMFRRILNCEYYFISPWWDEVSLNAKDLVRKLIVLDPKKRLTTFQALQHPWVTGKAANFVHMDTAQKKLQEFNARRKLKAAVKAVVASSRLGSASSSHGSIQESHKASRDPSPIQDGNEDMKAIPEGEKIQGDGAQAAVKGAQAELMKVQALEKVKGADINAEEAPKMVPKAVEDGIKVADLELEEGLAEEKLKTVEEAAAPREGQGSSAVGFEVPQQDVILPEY
Conditions: at 0.1 µM.

The target in assay [15] is T4, Calcium/calmodulin-dependent protein kinase type IV (Homo sapiens). The settings on record: at 1 µM.
In assay [16] the target is T5, Serine/threonine-protein kinase Chk1 (Homo sapiens) (UniProt O14757).
T5 sequence (whole entry): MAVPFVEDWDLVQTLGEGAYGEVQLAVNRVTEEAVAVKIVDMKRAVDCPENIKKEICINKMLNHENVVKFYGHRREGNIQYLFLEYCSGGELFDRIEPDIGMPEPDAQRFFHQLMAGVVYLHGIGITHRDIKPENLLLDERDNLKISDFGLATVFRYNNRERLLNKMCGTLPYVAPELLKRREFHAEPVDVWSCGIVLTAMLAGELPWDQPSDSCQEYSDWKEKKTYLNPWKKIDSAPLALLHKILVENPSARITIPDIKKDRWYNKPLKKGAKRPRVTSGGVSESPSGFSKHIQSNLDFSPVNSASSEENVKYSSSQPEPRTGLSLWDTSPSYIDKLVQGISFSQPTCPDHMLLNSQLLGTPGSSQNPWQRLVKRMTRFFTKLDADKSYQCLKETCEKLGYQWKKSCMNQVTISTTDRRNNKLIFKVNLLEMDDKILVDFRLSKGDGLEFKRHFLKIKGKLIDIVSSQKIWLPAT
The settings on record: at 0.1 µM.

Assay [17] has as its target T5, Serine/threonine-protein kinase Chk1 (Homo sapiens). The settings on record: at 1 µM.
In assay [18] the target is Serine/threonine-protein kinase Chk2 (Homo sapiens) (UniProt O96017). Conditions: at 0.1 µM.
Assay [19] shares this target. The settings on record: at 1 µM.
In assay [20] the target is Death-associated protein kinase 1 (Homo sapiens) (UniProt P53355). Conditions: at 0.1 µM.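 Also: reported figure is the mean inhibition of DAPK1.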
Death-associated protein kinase 1 (Homo sapiens), sequence (P53355 whole entry, looked up): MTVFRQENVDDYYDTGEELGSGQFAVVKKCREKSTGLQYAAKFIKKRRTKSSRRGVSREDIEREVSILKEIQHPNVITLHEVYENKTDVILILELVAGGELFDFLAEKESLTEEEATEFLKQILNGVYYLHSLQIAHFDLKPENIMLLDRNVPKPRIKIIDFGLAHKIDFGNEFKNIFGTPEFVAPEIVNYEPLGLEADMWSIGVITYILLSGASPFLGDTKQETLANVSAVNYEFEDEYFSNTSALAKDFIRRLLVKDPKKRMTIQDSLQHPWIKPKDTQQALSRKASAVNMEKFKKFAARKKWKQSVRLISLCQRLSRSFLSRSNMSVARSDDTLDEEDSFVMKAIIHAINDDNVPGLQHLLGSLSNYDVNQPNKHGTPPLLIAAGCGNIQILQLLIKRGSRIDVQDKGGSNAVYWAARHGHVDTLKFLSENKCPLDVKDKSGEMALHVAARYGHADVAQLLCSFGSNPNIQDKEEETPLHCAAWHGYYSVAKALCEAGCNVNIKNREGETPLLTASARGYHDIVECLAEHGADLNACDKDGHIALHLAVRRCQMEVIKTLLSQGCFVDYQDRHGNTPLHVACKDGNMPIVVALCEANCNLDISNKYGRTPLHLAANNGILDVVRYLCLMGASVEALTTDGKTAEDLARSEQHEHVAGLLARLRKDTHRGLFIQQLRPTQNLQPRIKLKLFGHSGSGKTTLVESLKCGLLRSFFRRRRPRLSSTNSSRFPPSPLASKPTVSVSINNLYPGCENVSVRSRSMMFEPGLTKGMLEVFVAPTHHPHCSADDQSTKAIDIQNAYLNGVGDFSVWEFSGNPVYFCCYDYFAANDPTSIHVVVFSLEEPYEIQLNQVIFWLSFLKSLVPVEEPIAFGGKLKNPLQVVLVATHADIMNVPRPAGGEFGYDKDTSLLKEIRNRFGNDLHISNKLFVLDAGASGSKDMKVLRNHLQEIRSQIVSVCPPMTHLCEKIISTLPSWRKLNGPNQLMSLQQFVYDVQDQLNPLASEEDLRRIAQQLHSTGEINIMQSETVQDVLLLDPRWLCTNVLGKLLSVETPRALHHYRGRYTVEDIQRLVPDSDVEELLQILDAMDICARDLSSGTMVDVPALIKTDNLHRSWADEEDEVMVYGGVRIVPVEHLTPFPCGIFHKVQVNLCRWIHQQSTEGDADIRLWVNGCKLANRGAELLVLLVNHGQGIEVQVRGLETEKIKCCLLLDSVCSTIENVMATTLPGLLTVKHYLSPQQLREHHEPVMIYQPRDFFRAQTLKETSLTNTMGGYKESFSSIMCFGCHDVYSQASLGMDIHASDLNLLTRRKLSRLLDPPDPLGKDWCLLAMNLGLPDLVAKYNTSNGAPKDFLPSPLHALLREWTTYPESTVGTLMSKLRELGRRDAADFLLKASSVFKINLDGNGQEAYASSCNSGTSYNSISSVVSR

Calcium/calmodulin-dependent protein kinase type 1D (Homo sapiens), sequence (Q8IU85 whole entry, looked up): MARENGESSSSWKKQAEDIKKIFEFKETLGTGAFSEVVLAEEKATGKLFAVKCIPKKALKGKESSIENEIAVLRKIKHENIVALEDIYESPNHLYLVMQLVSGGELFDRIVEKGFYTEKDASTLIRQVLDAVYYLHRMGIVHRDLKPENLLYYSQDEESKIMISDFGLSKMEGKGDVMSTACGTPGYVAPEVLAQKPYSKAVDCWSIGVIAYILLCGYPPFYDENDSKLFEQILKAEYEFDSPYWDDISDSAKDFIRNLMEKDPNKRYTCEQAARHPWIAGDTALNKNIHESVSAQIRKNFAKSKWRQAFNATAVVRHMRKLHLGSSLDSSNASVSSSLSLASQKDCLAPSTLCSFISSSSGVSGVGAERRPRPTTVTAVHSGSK
Calcium/calmodulin-dependent protein kinase type II subunit delta (Homo sapiens), sequence (Q13557 whole entry): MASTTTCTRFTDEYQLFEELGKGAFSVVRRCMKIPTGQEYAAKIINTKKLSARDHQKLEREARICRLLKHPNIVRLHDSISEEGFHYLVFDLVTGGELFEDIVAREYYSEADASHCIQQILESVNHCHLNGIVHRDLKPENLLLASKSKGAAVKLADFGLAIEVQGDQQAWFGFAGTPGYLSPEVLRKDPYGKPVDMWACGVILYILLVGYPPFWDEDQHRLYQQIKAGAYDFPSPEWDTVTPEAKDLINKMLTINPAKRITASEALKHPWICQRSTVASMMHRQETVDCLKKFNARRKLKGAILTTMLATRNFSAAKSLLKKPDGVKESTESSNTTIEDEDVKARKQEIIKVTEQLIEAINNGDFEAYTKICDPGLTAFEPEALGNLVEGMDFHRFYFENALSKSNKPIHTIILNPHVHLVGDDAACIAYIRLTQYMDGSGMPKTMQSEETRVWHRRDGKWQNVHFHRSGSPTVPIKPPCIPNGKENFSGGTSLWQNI
5'-AMP-activated protein kinase catalytic subunit alpha-2 (Homo sapiens), sequence (P54646 whole entry, looked up): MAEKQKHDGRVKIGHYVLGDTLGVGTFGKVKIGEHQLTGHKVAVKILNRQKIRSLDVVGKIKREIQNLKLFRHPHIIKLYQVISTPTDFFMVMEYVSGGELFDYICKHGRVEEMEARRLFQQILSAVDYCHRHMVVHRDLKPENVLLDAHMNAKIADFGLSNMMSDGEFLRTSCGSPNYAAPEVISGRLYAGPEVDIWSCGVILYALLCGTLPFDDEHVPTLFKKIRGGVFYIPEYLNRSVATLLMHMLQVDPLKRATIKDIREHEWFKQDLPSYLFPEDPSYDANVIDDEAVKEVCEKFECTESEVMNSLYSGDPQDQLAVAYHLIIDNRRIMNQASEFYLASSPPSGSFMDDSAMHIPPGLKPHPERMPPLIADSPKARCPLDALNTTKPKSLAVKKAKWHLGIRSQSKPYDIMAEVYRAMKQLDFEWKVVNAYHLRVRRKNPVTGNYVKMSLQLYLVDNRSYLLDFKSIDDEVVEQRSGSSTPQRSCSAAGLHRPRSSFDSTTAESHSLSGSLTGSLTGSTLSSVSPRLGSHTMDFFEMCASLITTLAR
Serine/threonine-protein kinase Chk2 (Homo sapiens), sequence (O96017 whole entry): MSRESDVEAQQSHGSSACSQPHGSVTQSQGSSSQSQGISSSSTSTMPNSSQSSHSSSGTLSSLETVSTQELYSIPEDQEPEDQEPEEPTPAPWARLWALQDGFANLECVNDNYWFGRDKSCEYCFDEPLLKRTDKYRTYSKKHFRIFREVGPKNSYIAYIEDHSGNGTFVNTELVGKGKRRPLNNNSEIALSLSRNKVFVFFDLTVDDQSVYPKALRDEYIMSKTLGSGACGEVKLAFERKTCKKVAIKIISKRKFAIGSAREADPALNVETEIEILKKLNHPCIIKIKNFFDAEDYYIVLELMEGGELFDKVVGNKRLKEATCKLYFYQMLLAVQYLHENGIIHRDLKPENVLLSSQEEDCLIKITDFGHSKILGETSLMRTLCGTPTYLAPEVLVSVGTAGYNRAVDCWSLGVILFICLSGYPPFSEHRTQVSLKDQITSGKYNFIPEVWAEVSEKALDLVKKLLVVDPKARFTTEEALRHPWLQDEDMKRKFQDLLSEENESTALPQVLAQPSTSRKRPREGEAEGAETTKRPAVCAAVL
Calcium/calmodulin-dependent protein kinase type II subunit alpha (Homo sapiens), sequence (Q9UQM7 whole entry): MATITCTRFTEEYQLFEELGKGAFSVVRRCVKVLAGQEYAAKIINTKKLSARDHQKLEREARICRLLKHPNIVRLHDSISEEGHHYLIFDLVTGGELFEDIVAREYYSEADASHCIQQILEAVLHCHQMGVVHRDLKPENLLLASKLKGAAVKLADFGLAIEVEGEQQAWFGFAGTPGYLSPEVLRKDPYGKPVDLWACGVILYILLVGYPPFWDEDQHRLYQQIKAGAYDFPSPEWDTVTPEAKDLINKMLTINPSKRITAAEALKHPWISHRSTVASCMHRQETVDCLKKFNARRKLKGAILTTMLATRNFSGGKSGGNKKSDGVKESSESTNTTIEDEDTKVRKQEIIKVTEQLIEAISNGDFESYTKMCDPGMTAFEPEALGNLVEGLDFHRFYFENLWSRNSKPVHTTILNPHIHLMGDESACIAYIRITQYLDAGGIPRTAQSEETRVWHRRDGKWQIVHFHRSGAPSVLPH

For `CCN(CC)Cc1ccc(Nc2nccc(-c3cnn4ncccc34)n2)cc1`, the inhibition was found to be 12.7% in assay [1]; 69% in assay [2]; 84.3% in assay [3]; 3.36% in [4]; 3.16% in assay [5]; 2.2% in assay [6]. The inhibition in [7] was 10.6%; in [8] it was -0.62%; in [9], 4.23%; in [10], 2.6%; in assay [11] it was 4.21%; in assay [12], 3.84%. In addition, the inhibition in assay [13] was 14.3%; in [14] it was -0.37%; in assay [15], 0.34%; in assay [16] it was 1.29%; in [17] it was 11.6%; in assay [18] it was 2.5%. Further, the inhibition was 7.56% in assay [19] and 2.68% in assay [20].

For the compound `CS(=O)(=O)CCNCc1cc(-c2cc3c(Nc4ccc(OCc5cccc(F)c5)c(Cl)c4)ncnc3s2)cs1`, the inhibition in [1] was 3.11%; in assay [2], -0.49%; in [3] it was 3.79%; in assay [4] it was 1.37%; in assay [5], -0.77%; in assay [6], 0.67%. Also, the inhibition in assay [7] turned out to be 4.02%; in assay [8], 0.48%; in assay [9], 2.27%; in assay [10], 3.07%; in [11] it was 3.15%; in [12] it was 4.55%. Moreover, the inhibition in [13] was 7.4%; in [14], -2.05%; in assay [15], 2.64%; in assay [16], 1.14%; in assay [17], 4.23%; in [18], 4.96%. Besides, the results for the inhibition in assay [19] and in assay [20] were 11.2% and 2.74%, respectively.

For `COC(=O)Nc1nc2ccc(Sc3ccc(NC(=O)Nc4cc(C(F)(F)F)ccc4F)cc3)cc2[nH]1`, the inhibition in [1] was 1.29%; in assay [2] it was 3.62%; in assay [3] it was -4.85%; in [4], -1.14%; in [5], 0.16%; in [6], -0.46%. The inhibition came out at 1.01% in assay [7]; 0.9% in assay [8]; 0.37% in [9]; 3% in assay [10]; 4.35% in assay [11]; 1.39% in assay [12]. The inhibition in [13] was 2.79%; in assay [14], 0.44%; in assay [15], 1.75%; in [16], 2.81%; in assay [17], 1.17%; in assay [18], -0.98%. Further, the inhibition in assay [19] turned out to be 0.37%; in assay [20], 3.64%.

In the case of `NC(=O)Cc1ccccc1Oc1nccc(-c2c(-c3ccc(F)cc3)ncn2C2CCNCC2)n1`, the inhibition in assay [1] worked out at 2.59%; in assay [2], 0.84%; in assay [3] it was 2.97%; in assay [4], 4.71%; in assay [5], 6.12%; in assay [6] it was 4.74%. Further, the inhibition stood at 5.25% in [7]; 0.63% in assay [8]; 1.65% in assay [9]; 2.81% in [10]; 2.07% in assay [11]; 2.62% in assay [12]. Besides, the inhibition is 2.58% in assay [13]; 0.99% in assay [14]; -0.11% in assay [15]; 0.75% in [16]; 5.68% in [17]; 4.2% in assay [18]. For the same compound, the inhibition came to 6.05% in assay [19] and 2.51% in [20].

As to `NCc1ccc(-n2c(-c3nonc3N)nc3cnccc32)cc1`, the inhibition in assay [1] came to 8.19%; in assay [2] it was 4.91%; in assay [3], 7.23%; in assay [4], 4.76%; in [5] it was 6.27%; in assay [6], 4.11%. Further, the inhibition in assay [7] amounted to 8.49%; in [8] it was 2.03%; in assay [9], 4.78%; in [10], 4.91%; in assay [11] it was 7.05%; in assay [12] it was 6.42%. Further, the inhibition in [13] was 15.2%; in assay [14] it was -0.16%; in assay [15], 4.15%; in assay [16] it was 8.32%; in assay [17], 12.3%; in [18], 2.9%. For the same compound, the inhibition in assay [19] is 6.29%; in assay [20], 7.02%.

By inhibition is commonly meant the drop in the measured response relative to a control, in per cent.
